# Tau FP inhib: inhibitors of human tau fibril formation; AID 1468; Potency, µM (titrated, usually from 57.7 µM), for inactives: at the highest dose activity, negative = inhibition, actives largely listed as inhibitors; 280,000 compounds, 0.39% hits; K18 P301L tau heparin fibrillization, Alexa594 FP, 6 h; P10636; further: nearly all actives have a fitted effect of over 55% in size
# Target sequence (P10636 561-689 P618L limits assumed): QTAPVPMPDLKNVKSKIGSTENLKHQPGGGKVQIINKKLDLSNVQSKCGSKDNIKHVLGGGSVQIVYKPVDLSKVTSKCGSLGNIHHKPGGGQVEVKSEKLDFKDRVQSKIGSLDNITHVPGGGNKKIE
#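 Compound effects on tau fibrillization are measured by Alexa 594 fluorescence polarization (ex 555, em 632 nm). K18 P301L tau is used at 15 uM with 0.24 uM labeled tracer, and 20 uM heparin induces aggregation over 6 hr at 37 C.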
# TRb-SRC2 inh: TRbeta-SRC2 interaction inhibition; Potency, µM (doses to about 106 µM), inactives show at the top dose activity change, negative = inhibition, most hits filed as inhibitors; 280,000 compounds, 0.065% hits; TRbeta-SRC2 peptide binding, fluorescence polarization; receptor liganded with 1 µM T3; AID 1469; P10828;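 further: plate controls were bound peptide for no effect and peptide without receptor for full effect; nearly all actives have a fitted effect of over 50% in size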
# Target sequence (P10828 whole entry, looked up): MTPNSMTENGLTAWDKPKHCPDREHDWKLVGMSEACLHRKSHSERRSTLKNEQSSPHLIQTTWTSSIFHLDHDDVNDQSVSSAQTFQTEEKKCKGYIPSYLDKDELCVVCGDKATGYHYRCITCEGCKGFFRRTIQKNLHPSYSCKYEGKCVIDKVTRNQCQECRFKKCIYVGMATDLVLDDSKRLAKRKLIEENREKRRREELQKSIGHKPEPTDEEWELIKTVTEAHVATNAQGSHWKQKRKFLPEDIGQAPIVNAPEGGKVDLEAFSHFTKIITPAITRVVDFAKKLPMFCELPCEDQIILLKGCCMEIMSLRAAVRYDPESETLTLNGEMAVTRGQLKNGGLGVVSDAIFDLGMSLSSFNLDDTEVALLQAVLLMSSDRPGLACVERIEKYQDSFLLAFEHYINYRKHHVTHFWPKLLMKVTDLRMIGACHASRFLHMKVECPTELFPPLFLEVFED
#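 Human TRb LBD (0.6 uM) plus Texas Red-labeled SRC2 peptide (20 nM), 1uM T3, 5% DMSO, 5 hr at ambient temperature. Decreased polarization (555/632 nm) flags inhibition; data normalized to free and bound peptide controls.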
# TR SRC2 fluor cs: alters Texas Red total fluorescence, flagging assay interference. TRb/SRC2 Texas Red total fluorescence interference. Potency, µM (doses to about 106 µM), for inactives: at the highest dose fluorescence change, negative = quenching. 280,000 compounds, 0.29% hits. AID 1479; active means well fitted curve in either direction with a large enough effect; inconclusive means small, poorly fitted or top-dose-only effect
#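 Flags fluorescent or light-absorbing compounds by total fluorescence, S + 2P, at 555 nm excitation and 632 nm emission. Mixture: 20 nM Texas Red SRC2 peptide, 0.6 uM human TRb LBD, 1 uM T3, 5% DMSO; compound exposure 5 h at ambient temperature.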
# Tau fluor counter: counter-screen for tau fibril formation inhibitors; Potency, µM (highest dose often 57.7 µM), for the others: at the top dose activity change, negative = decrease; tau K18 P301L Alexa594 fluorescence, heparin fibrillization; AID 1463; 280,000 compounds, 0.93% hits; further: nearly all actives have a fitted effect of over 55% in size
#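 Human tau K18 P301L (15 uM unlabeled, 0.24 uM Alexa 594-labeled) in 100 mM sodium acetate pH 7 with 20 uM heparin, 6 hr at 37 C. ThT 30 uM added, 1 hr ambient; Alexa 594 FP and total fluorescence read at 555/632 nm.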
# Tau ThT inhib: tau fibrillization inhibition (ThT binding) | P10636 | 270,000 compounds, 2.1% hits | recombinant tau K18 P301L (four-repeat tau fragment), heparin-induced fibrillization, ThT fluorescence | Potency, µM (doses to about 57.4 µM), for the others: top-dose activity, negative = inhibition, actives largely listed as inhibitors; further: nearly all actives have a fitted effect of over 55% in size
#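 Tau K18 P301L fragment (15 uM unlabeled plus 0.24 uM Alexa 594-labeled) in 100 mM sodium acetate pH 7 with compound, fibrillization induced by 20 uM heparin for 6 hr at 37 C. Thioflavin T (30 uM) added, fluorescence read after 1 hr (ex 450, em 510 nm).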
# The depositor's hits bear a star; ? = inconclusive; . = not tested or not shown; ! = not confirmed by another sample; [ ] = another dose, or the depositor's remark. In the library only some 3.1% were active in any assay of this set; here they are far more common. Unless noted, the call rests on the fitted dose curve; in most records, active means well fitted curve in the direction sought with a large enough effect; inconclusive means small, poorly fitted or top-dose-only effect, or another doubt; inactive means no such curve, though single readings can be large; an effect the other way counts as inactive or inconclusive. Unless noted, on the % scale 0 is the no-effect control and ±100 the full control effect; potency means the concentration at half of the fitted maximal effect.
SMILES,Tau FP inhib,TRb-SRC2 inh,TR SRC2 fluor cs,Tau fluor counter,Tau ThT inhib
O=c1c(O)c(-c2ccc(O)c(O)c2)oc2cc(O)cc(O)c12,?,5.6%,?,10µM*[quencher],12.6µM*
Nc1c(C(=O)Nc2ccc(Br)cc2F)sc2nc3c(cc12)N1CCC3CC1,-7.6%,-1.5%,10µM*[quencher],?,-8.9%
COc1cccc(N=Nc2c(O)[nH]c(=S)[nH]c2=O)c1,-5.1%,-2.9%,-9.3%,-19.7%,7.08µM*
CN1CCN(c2ccc(N)cc2)CC1,?,-16.4%,0.3%,?,25.1µM*
c1ccc2c(c1)oc1ccccc12,.,6.6%[201 µM],0.3%[201 µM],.,.
N#Cc1cc(I)c(O)c(I)c1,.,9.0%[201 µM],-5.0%[201 µM],.,.
CCOC1Oc2ccc(OS(C)(=O)=O)cc2C1(C)C (centres undefined),.,4.0%[201 µM],-0.5%[201 µM],.,.
CCOP(=S)(NC(C)C)Oc1ccccc1C(=O)OC(C)C (centres undefined),.,-5.9%[201 µM],-3.2%[201 µM],.,.
CC12C=CC(=O)C=C1CCC1C2=CCC2(C)C1CC[C@@H]2C(=O)CN1CCN(c2cc(N3CCCC3)nc(N3CCCC3)n2)CC1 (some centres undefined),?,-15.9%,0.6%,-13.4%,7.08µM*
O=C1NC(=O)C(=Cc2cc3c(cc2[N+](=O)[O-])OCO3)C(=O)N1,28.2µM*,3.3%,-1.8%,-18.0%,12.6µM*
CCC[CH2][Sn]1([CH2]CCC)[O]C(=O)C=CC(=O)[O]1,.,-7.8%[201 µM],-4.2%[201 µM],.,.
O=P(OCC(Br)CBr)(OCC(Br)CBr)OCC(Br)CBr (centres undefined),.,-6.3%[201 µM],2.0%[201 µM],.,.
COc1cc2c(cc1O)C[C@H]1c3c(cc(O)c(OC)c3-2)CCN1C,.,0.7%[53 µM],-1.8%[53 µM],.,.
Cn1cccc1/C=C1/C(=O)NC(=O)N(Cc2ccc(F)cc2)C1=O,.,-8.6%,-7.7%,.,.
O=C(NCCSc1c(-c2ccccc2)[nH]c2ccccc12)c1ccc(S(=O)(=O)N2CCOCC2)cc1,?,-0.7%,-2.2%,6.31µM*[quencher],-9.2%
Cc1ccc2oc(-c3ccccc3)cc(=O)c2c1,?,-8.0%,-0.5%,-23.5%,?
c1ccc(SSc2ccccc2)cc1,12.6µM*,-2.8%,0.6%,-19.0%,25.1µM*
CCOCn1c(-c2ccc(Cl)cc2)c(C#N)c(Br)c1C(F)(F)F,.,2.2%[201 µM],-3.9%[201 µM],.,.
COc1ccc(Nc2nc(N)nc(CSc3nc4ccccc4s3)n2)cc1,-0.6%,-1.2%,-2.7%,15.8µM*[quencher],?
CN(C)S(=O)(=O)c1ccc(C(=O)NCCSc2c(-c3ccccc3)[nH]c3ccccc23)cc1,-10.2%,-3.0%,-2.2%,3.98µM*[quencher],-4.6%
Cn1c(O)c(/C=C/C=Nc2ccccc2)c(=O)n(C)c1=S,?,-0.1%,-4.4%,6.31µM*[fluorescent],?
O=c1[nH]c(O)c(N=Nc2cc(C(F)(F)F)ccc2Cl)c(=O)[nH]1,5.7%,4.8%,-6.0%,1.6%,-11.6%
CC1(C)Cc2cccc(O)c2O1,.,3.0%[201 µM],-1.6%[201 µM],.,.
CN(C)c1ccc(NC(=O)c2sc3nc4c(cc3c2N)N2CCC4CC2)cc1,-7.1%,-7.7%,14.1µM*[quencher],?,?
Clc1ccc(-c2cc(Cl)c(Cl)cc2Cl)cc1Cl,.,0.9%[201 µM],-1.4%[201 µM],.,.
SMILES,Tau FP inhib,TRb-SRC2 inh,TR SRC2 fluor cs,Tau fluor counter,Tau ThT inhib
COc1ccc(N=Nc2c(O)[nH]c(=S)[nH]c2=O)cc1,-4.0%,7.4%,-7.1%,-10.2%,2.82µM*
O=c1[nH]c(O)c(N=Nc2ccc(S(=O)(=O)N3CCOCC3)cc2)c(=O)[nH]1,-3.8%,11.7%,-1.2%,-13.6%,?
CCCCCCCCCCCCN(C)C,.,5.6%[201 µM],1.0%[201 µM],.,.
COC(=O)c1ccccc1N=Cc1c(O)[nH]c(=S)[nH]c1=O,-3.0%,2.2%,0.3%,5.2%,-13.9%
Cc1cc2c(C(C)C)c(O)c(O)c(C=O)c2c(O)c1-c1c(C)cc2c(C(C)C)c(O)c(O)c(C=O)c2c1O,35.5µM*,?,25.1µM*![quencher],15.8µM*[quencher],28.2µM*
O=C(O)C(F)(F)C(F)(F)C(F)(F)C(F)(F)C(F)(F)C(F)(F)C(F)(F)C(F)(F)F,.,?,126µM*![quencher],.,.
O=C(Nc1ccccc1)Nc1ccnc(Cl)c1,.,6.1%[201 µM],-1.0%[201 µM],.,.
CC1=NN(c2ccccc2)C(=O)C1/C=C1\C(=O)NC(=O)N(c2ccc(C)c(C)c2)C1=O (centres undefined),3.3%,-4.1%,-1.2%,-23.4%,11.2µM*
COc1ccc(-c2cnnn2-c2ccc(NC(=O)c3ccc(S(=O)(=O)N(C)C)cc3)cc2)cc1,-13.6%,1.3%,-1.9%,?,1.0%
Cn1cccc1/C=C1/C(=O)NC(=S)N(Cc2ccc(F)cc2)C1=O,35.5µM*,-3.6%,0.8%,11.2µM*[quencher],.
CCCSP(=O)(OCC)Oc1ccc(Br)cc1Cl (centres undefined),.,6.5%[201 µM],4.0%[201 µM],.,.
CN1CCN(c2ccc(C=O)cc2)CC1,3.1%,2.0%,1.3%,-2.6%,0.4%
CCOc1ccc(Cc2c(O)[nH]c(=O)[nH]c2=O)cc1,25.1µM*,-19.9%,1.1%,-14.4%,28.2µM*
CC1=NN(c2ccccc2)C(=O)C1/C=C1/C(=O)NC(=O)N(c2cc(C)cc(C)c2)C1=O (centres undefined),-12.3%,3.4%,-1.7%,-26.5%,11.2µM*
C=CC(=O)NCO,.,-3.2%[5.17e+03 µM],-1.7%[5.17e+03 µM],.,.
CCOc1cccc(=NC2CCCCC2)c2c(C)n(C)c(C)c12,0.4%,-2.6%,3.1%,-4.5%,12.6µM*
O=C(O)c1c(Cl)ccc2cc(Cl)cnc12,.,-2.1%[201 µM],-6.9%[201 µM],.,.
CN1CCN(c2ccc(N)c(N3CCN(C)CC3)c2)CC1,?,-21.2%,18.4%,?,28.2µM*
CC(C)(C)OOC(C)(C)CCC(C)(C)OOC(C)(C)C,.,6.0%[201 µM],-4.2%[201 µM],.,.
CCN1CCN(c2ccc(N)cc2)CC1,?,-8.3%,1.4%,?,25.1µM*
CC(C)N1C(=O)N(c2ccccc2)CSC1=NC(C)(C)C,.,-2.1%[201 µM],4.8%[201 µM],.,.
O=S(=O)(O)C(F)(F)C(F)(F)C(F)(F)C(F)(F)C(F)(F)C(F)(F)F,.,-2.9%[201 µM],-3.4%[201 µM],.,.
CN1CCN(Cc2nc3ccccc3n2C)CC1,-1.6%,-14.8%,1.3%,-2.6%,-10.5%
CCOP(=O)(NC(C)C)Oc1ccc(S(C)=O)c(C)c1 (centres undefined),.,0.1%[201 µM],0.6%[201 µM],.,.
CSc1nc(N)c(N=Nc2ccc([As](=O)(O)O)cc2)c(=O)[nH]1,-8.5%,-4.7%,-8.8%,?,20µM*
COc1ccc(C(=O)Nc2ccc(S(=O)(=O)N(Cc3ccccc3)c3ccccc3)cc2)cc1,15.8µM*,7.9%,-3.2%,?,?
